Experiment [1] concerns XIP peptide (Xip251-270) binding. Nature of the experiment: XIP fragment 251-270 binding compounds – biochemical, small-molecule microarray, fluorescence 635/667 nm, 0.1 µg/mL protein, primary screen (AID 1182). The note with it: fluorescent protein binding, 635 nm, higher = more signal, called active from +8 up or from −8 down.
For a further experiment, the system named is XIP peptide (Xip251-270). Nature of the experiment: compounds binding XIP fragment 251-270 – biochemical, small-molecule microarray, fluorescence 635/667 nm, 0.5 µg/mL protein, primary screen (AID 1183). The note with it: fluorescence 635 nm, higher = more signal.
Experiment [2] in a line: blood-stage malaria parasite viability loss – strain 3D7, DAPI fluorescence, 100 nL, primary screen (AID 1184).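 Note: parasites grown inside human red blood cells in medium with human serum.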 The note with it: P. falciparum 3D7 growth, 3 d, higher = more signal.
Experiment [3] deals with Homeobox protein Hox-A13 (Mus musculus) (UniProt Q62424). Nature of the experiment: disruptors of Hoxa13 oligonucleotide interaction – biochemical, fluorescence polarization, labeled oligonucleotide, primary screen (AID 1185). Conditions: Hoxa13:DNA binding, 15 min, higher = more signal, called active from +8 up or from −8 down.

Calls of active or inactive are those of the source.

Sequence of Homeobox protein Hox-A13 (Mus musculus) (Q62424 whole entry, looked up): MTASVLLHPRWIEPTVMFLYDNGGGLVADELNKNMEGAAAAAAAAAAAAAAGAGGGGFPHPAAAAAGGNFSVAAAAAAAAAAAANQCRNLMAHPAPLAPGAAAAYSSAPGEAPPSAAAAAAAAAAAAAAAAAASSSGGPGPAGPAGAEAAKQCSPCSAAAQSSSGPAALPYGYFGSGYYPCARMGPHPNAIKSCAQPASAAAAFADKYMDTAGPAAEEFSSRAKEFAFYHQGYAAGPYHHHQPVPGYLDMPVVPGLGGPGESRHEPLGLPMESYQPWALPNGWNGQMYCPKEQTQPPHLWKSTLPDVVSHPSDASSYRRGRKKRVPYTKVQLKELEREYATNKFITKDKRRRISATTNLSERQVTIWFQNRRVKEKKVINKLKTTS

On to `CC(CCN1CCCc2nc(C)c(C)cc21)=NO[C@H](C)c1cn([C@H](CO)Cc2ccccc2)nn1`, for which the results for the composite z-score (in experiment [1]; in the experiment on XIP peptide (Xip251-270)) were -0.0325 (inactive) and 0.532, respectively. Besides, the z-score is -2.52 in experiment [2] and -7.43 (inactive) in experiment [3].
Take `C[C@@H](c1ccccc1)N1C(=O)[C@H]2[C@H]3[C@H](O)[C@H](O)CC(=NNC(=O)OCc4ccccc4)[C@@H]3CC[C@H]2C1=O`: the results for the composite z-score (in experiment [1]; in the experiment with XIP peptide (Xip251-270)) were 0.101 (inactive) and 0.209, respectively. In addition, the results for the z-score in experiment [2] and in experiment [3] were 0.556 and 0.963 (inactive), respectively.
Turning to `CCCNC(=O)OC[C@H]1O[C@H](CCON=C2c3cc(OC)ccc3O[C@H](c3cccc(OC)c3)[C@H]2O)C=C[C@@H]1Oc1ccc(OC)cc1`, the composite z-score in experiment [1] is 0.328 (inactive); with XIP peptide (Xip251-270) it was 0.693. Further, the results for the z-score in experiment [2] and in experiment [3] were 0.365 and -1.94 (inactive), respectively.
Consider `COc1ccc(OC[C@@H](CO)OC)cc1`, for which the results for the composite z-score (in experiment [1]; in the experiment on XIP peptide (Xip251-270)) were 0.617 (inactive) and -0.317, respectively. Further, the figures for the z-score in experiment [2] and in experiment [3] were 1.62 and -0.0261 (inactive), respectively.
For `COC(=O)CC=C[C@@H](C)[C@@H](C=NOC(C)CN1CCCc2nc(C)c(C)cc21)NS(=O)(=O)c1ccc(C)cc1` (stereo partly drawn), the composite z-score in experiment [1] is 0.364 (inactive); in the experiment with XIP peptide (Xip251-270) it was 0.624. The results for the z-score in experiment [2] and in experiment [3] were 0.135 and -7.74 (inactive), respectively.
Regarding `C[C@H]1CC[C@H]2C(=O)O[C@H](CO)CN2[C@@H]1c1ccc(Br)cc1`, the composite z-score was -0.0442 (inactive) in experiment [1] and -0.127 in the experiment with XIP peptide (Xip251-270). The z-score in experiment [2] was 0.389; in experiment [3], -3.98 (inactive).
With `CCC1=NOC(CCC2CC(OC(=O)NCc3cccc4c3OCO4)CC3(CCCC(COC(=O)NCCc4ccc(Cl)cc4)O3)O2)C1` (stereo not drawn), the composite z-score in experiment [1] was 0.214 (inactive); with XIP peptide (Xip251-270), 0.855. Also, the z-score in experiment [2] is -0.184; in experiment [3], -2.58 (inactive).
For `CC(C)[C@@H](OCc1ccccc1)[C@H](C)CON=C1[C@H]2CCn3c(=O)n(-c4ccccc4)c(=O)n3[C@H]2[C@H](O)[C@@H]2O[C@H]12`, in that order: -0.874 (inactive), 0.199, -2 and -5.16 (inactive).
`CO[C@@H]1[C@H](O)CO[C@H]1C=Cc1ccccc1`: the values for the composite z-score (in experiment [1]; with XIP peptide (Xip251-270)) were -0.553 (inactive) and 0.836, respectively. Also, the z-score in experiment [2] is -0.703; in experiment [3] it was -3.28 (inactive).
The matching figures for `CC(CCN1CCCc2nc(C)c(C)cc21)=NOC[C@@H](O)COCc1ccco1`: 4.43 (inactive), 0.831, 0.245 and -8.38 (active).
For `CC(CCN1CCCCc2nc(C)c(C)cc21)=NO[C@H](C)c1cn([C@@H]2COC[C@H]2O)nn1`, in that order: 0.641 (inactive), 0.382, 0.255 and -1.36 (inactive).
For `C#CCCCON=C1[C@H]2CCn3c(=O)n(Cc4cc5c(cc4Cl)OCO5)c(=O)n3[C@H]2[C@H](O)[C@@H]2O[C@H]12`, the composite z-score in experiment [1] is -0.18 (inactive); in the experiment on XIP peptide (Xip251-270), 0.278. Further, the z-score is -0.579 in experiment [2] and -0.911 (inactive) in experiment [3].
Take `CCOC(=O)[C@H](CC(C)C)NC(=O)CCC1CC(OC(=O)NCCc2ccc(F)cc2)CC2(CCCC(COC(=O)NCCCN3CCCC3=O)O2)O1` (stereo partly drawn): the figures for the composite z-score (in experiment [1]; with XIP peptide (Xip251-270)) were 0.173 (inactive) and 0.74, respectively. Also, the z-score is -1.82 in experiment [2] and -6.3 (inactive) in experiment [3].
Take `COC(=O)[C@H](C)NC(=O)CCC1CC(OC(=O)NCc2ccc3c(c2)OCO3)CC2(CCCC(COC(=O)NCCc3ccc(Cl)cc3)O2)O1` (stereo partly drawn): the composite z-score is 0.0239 (inactive) in experiment [1] and 0.375 in the experiment on XIP peptide (Xip251-270). The z-score in experiment [2] was -1.97; in experiment [3] it was -5.07 (inactive).
Regarding `COC(=O)[C@H](C)NC(=O)CCC1CC(OC(=O)NCc2cccc3ccccc23)CC2(CCCC(COC(=O)NCc3cccc(C(F)(F)F)c3)O2)O1` (stereo partly drawn), the composite z-score is -0.179 (inactive) in experiment [1] and 0.128 with XIP peptide (Xip251-270). The z-score in experiment [2] was -1.74; in experiment [3] it was -4.97 (inactive).
As to `COC(=O)[C@@H]1CC[C@H](C)[C@@H](c2ccc(C)cc2)N1C(=O)c1ccc(C=NOC[C@@H](O)[C@H]2O[C@@H]3OC(C)(C)O[C@@H]3[C@H]2O)cc1`, the composite z-score in experiment [1] was 0.102 (inactive); in the experiment on XIP peptide (Xip251-270) it was 0.228. The z-score in experiment [2] was -0.209; in experiment [3], -6.03 (inactive).
For the compound `O=C1CCCC=C1C(O)C1CCCCC1` (stereo not drawn), the values for the composite z-score (in experiment [1]; with XIP peptide (Xip251-270)) were -0.459 (inactive) and -0.11, respectively. The z-score was 0.247 in experiment [2] and -0.0768 (inactive) in experiment [3].
Regarding `CC(C)[C@@H](OCc1ccccc1)[C@H](C)C=NO[C@@H](C)c1cn([C@H](CO)Cc2ccccc2)nn1`, the composite z-score in experiment [1] is 0.334 (inactive); in the experiment on XIP peptide (Xip251-270), -0.0098. Also, the z-score was 0.949 in experiment [2] and -5.22 (inactive) in experiment [3].
In the case of `O=C1CCCC=C1C(O)c1ccc([N+](=O)[O-])cc1` (stereo not drawn), the composite z-score in experiment [1] was -0.542 (inactive); in the experiment with XIP peptide (Xip251-270), 0.852. In addition, the z-score in experiment [2] is 0.938; in experiment [3] it was 0.164 (inactive).
For `O=C1C2=CC[C@H]3C(=O)N(C[C@@H]4CCCO4)C(=O)[C@H]3[C@H]2[C@H](O)[C@@H]2O[C@H]12`, in that order: -0.14 (inactive), 0.39, -0.434 and -3.47 (inactive).
The matching figures for `CC(CCN1CCCCc2nc(C)c(C)cc21)=NO[C@@H](C)c1cc(-c2c(C)cc(C)cc2C)no1`: 0.107 (inactive), 0.0399, -0.143 and -2.25 (inactive).
The matching figures for `CON(C)C(=O)c1nnc2c(n1)[nH]c1ccccc12`: -0.132 (inactive), 0.755, 0.763 and 0.447 (inactive).

(Values after PubChem BioAssay.)
